14 compounds from PubChem BioAssay (NCI) can be followed below.

SMILES strings stand for the structures. This is part of a sample that, as a whole, favours compounds with a hit. Of some 83,000 tested, about 20% had one in any assay.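 Assay: single dose, 48 h. Readout: percent growth (0 = no net growth; negative = cell death). Active: <10.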 Unmarked numbers belong to inactive results.

This experiment deals with NCI-H322M lung. Briefly: NCI-60 one-dose screen, 48 h (100 = growth as untreated, 0 = no growth, -100 = all killed). The note with it: 10 µM unless noted.
In the case of `C/C=C(\C)C(C(=O)NC1CCCCC1)N(C(=O)C1CCc2cc(F)ccc2O1)c1ccc(Cl)cc1` (centres undefined), the growth is 110%.

For `N=C(N)c1ccc(-c2cc(Cl)cc(Cl)c2)cn1`, the growth was 94%.

Consider `COc1ccc(-c2cc(-c3ccccc3)nc(SCCCC(=O)NO)n2)cc1OC`, for which the growth was 17.1%.

In the case of `CCC(C)/C(=C\C#N)NCCCN/C(=C/C#N)C(C)CC` (centres undefined), the growth is 103%.

Regarding `CC1=C(C#N)C(=O)NC(C)C1` (centres undefined), the growth is 106%.

On to `COc1cccc(/C=C2\Oc3cc(OCCCN4CCCC4)ccc3C2=O)c1OC`, for which the growth is 92.8%.

`COc1cc(C2C3=C(COC3=O)Nc3cc4c(cc32)CCC4)cc2c1OCO2` (centres undefined): the growth was 50.7%.

Regarding `CCN(CC)c1ccc(/C=C2\Oc3ccc(O)c(I)c3C2=O)cc1`, the growth is 96.9%.

With `C=C(C)[C@@H]1CC[C@]2(C(=O)O)CC[C@]3(C)[C@H](CC[C@@H]4[C@@]5(C)C[C@@H](CC#Cc6ccc(C(F)(F)F)cc6)[C@H](O)C(C)(C)[C@@H]5CC[C@]43C)[C@@H]12`, the growth is 35.2%.

For `COc1ccc2c(c1)[nH]c(=O)c1c3cccc(F)c3cn21`, the growth is 52.4%.

For `CCOC(=O)C1=C(C)NC(C)=C(C(=O)OCC)C1(C)C`, the growth was 107%.

Consider `COc1cccc(/C=C/C(=O)Nc2cc(OC)c3c(c2)OCO3)c1`, for which the growth was 102%.

Turning to `COc1cccc(-c2nc3sccn3c2-c2ccnc(NCCCNS(=O)(=O)c3ccc(F)cc3)c2)c1`, the growth is 69.9%.

As to `COc1ccc(S(=O)(=O)Nc2cc(/C=C\c3cc(OC)c(OC)c(OC)c3)cc(OC)c2OC)cc1`, the growth was 27.1%.
